Results on twelve molecules are retold here after PubChem BioAssay (EPA / NIEHS).

Calls of active or inactive are those of the source. How the source made its calls: active means hit-call score of the fitted dose curve at least 0.9, where 1 is the maximum; inactive means score below 0.9.

Read-out in assay [1]: TIMP metallopeptidase inhibitor 2 (TIMP2), TIMP2 (gene 7077)
The assay is described as follows: BSK_KF3CT_TIMP2: BioMAP Diversity Plus: KF3CT Assay for TIMP metallopeptidase inhibitor 2 (TIMP2) Biomarker Activity (AID 2283071). The conditions noted are these: primary human keratinocytes with fibroblasts; actives raise or lower the signal. The method, boiled down: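 Cells: human keratinocytes co-cultured with foreskin fibroblasts. Treat with chemical, 24 h. Measure TIMP-2 by ELISA; fit curves bidirectionally vs DMSO baseline.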

Read-out in assay [2]: Transforming growth factor beta 1 (TGFb1), TGFB1 (gene 7040)
The assay is described as follows: BSK_KF3CT_TGFb1: BioMAP Diversity Plus: KF3CT Assay for Transforming growth factor beta 1 (TGFb1) Biomarker Activity (AID 2283072). The conditions noted are these: primary human keratinocytes with fibroblasts; actives raise or lower the signal. The gist of the method:
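Primary human skin cells (keratinocytes, foreskin fibroblasts) were co-cultured, exposed to test chemical and sampled at 24 h. TGF-b1 levels were measured by ELISA and fitted bidirectionally relative to DMSO.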

Read-out in assay [3]: C-C motif chemokine 2 (Homo sapiens) (UniProt P13500)
Nature of the assay: BSK_KF3CT_MCP1: BioMAP Diversity Plus: KF3CT Assay for Monocyte Chemoattractant Protein 1 (MCP1/CCL2) Biomarker Activity (AID 2283073). The conditions noted are these: primary human keratinocytes with fibroblasts; actives raise or lower the signal. The gist of the method:
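ELISA readout of MCP-1 after 24 h chemical dosing of a human skin primary co-culture of keratinocytes and foreskin fibroblasts. Activity was fitted in both directions against DMSO.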

Read-out in assay [4]: Matrix Metallopeptidase 9 (MMP9), MMP9 (gene 4318)
The assay is described as follows: BSK_KF3CT_MMP9: BioMAP Diversity Plus: KF3CT Assay for Matrix Metallopeptidase 9 (MMP9) Biomarker Activity (AID 2283074).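 On AC50: MMP9 protein level quantified by ELISA in the co-culture.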 The settings on record: primary human keratinocytes with fibroblasts; actives raise or lower the signal. The method, boiled down:
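Human keratinocyte/foreskin fibroblast co-culture; compound added; 24 h; MMP-9 by ELISA; bidirectional fit vs DMSO baseline.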

Read-out in assay [5]: urokinase plasminogen activator (uPA), PLAU (gene 5328)
Nature of the assay: BSK_KF3CT_uPA: BioMAP Diversity Plus: KF3CT Assay for urokinase plasminogen activator (uPA) Biomarker Activity (AID 2283075). The conditions noted are these: primary human keratinocytes with fibroblasts; actives raise or lower the signal. The method, boiled down:
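ELISA readout of uPA, analyzed for signal gain or loss relative to DMSO, from a human primary keratinocyte–foreskin fibroblast co-culture measured 24 h after chemical treatment.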

Read-out in a further assay: CD40, CD40 (gene 958)
Nature of the assay: BSK_LPS_CD40: BioMAP Diversity Plus: LPS Assay for CD40 Biomarker Activity (AID 2283076). The conditions noted are these: primary human HUVEC with PBMC; actives raise or lower the signal. The method, boiled down:
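Cells were dosed, incubated 24 h, then assayed for CD40 by ELISA. Gain or loss of signal was analysed relative to DMSO controls. The culture paired human umbilical vein endothelium with peripheral blood mononuclear cells.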

Read-out in assay [6]: E-selectin (Homo sapiens) (UniProt P16581)
The assay is described as follows: BSK_LPS_Eselectin: BioMAP Diversity Plus: LPS Assay for Eselectin Biomarker Activity (AID 2283077). The conditions noted are these: primary human HUVEC with PBMC; actives raise or lower the signal. The gist of the method: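 Primary human vascular co-culture (endothelium plus PBMC) was dosed with chemical, then E-selectin quantified by ELISA at 24 h. Endpoint values derive from bidirectional curve fitting relative to DMSO.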

Read-out in assay [7]: Interleukin-8 (IL8), CXCL8 (gene 3576)
The assay is described as follows: BSK_LPS_IL8: BioMAP Diversity Plus: LPS Assay for Interleukin-8 (IL8) Biomarker Activity (AID 2283078). The settings on record: primary human HUVEC with PBMC; actives raise or lower the signal. The gist of the method: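 Readout is IL-8 by ELISA, taken 24 h after compounds were added to LPS-stimulated endothelial/PBMC co-cultures. Both increases and decreases relative to DMSO control were scored through bidirectional fitting.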

A short description of assay [8]: BSK_LPS_SRB: Viability Assessment in the BioMAP Diversity Plus: LPS Assay (AID 2283079).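 Further: total protein by sulforhodamine B absorbance as a cytotoxicity measure; measured one day after compound addition; fitted in both directions against DMSO so loss or gain of signal counts.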 The settings on record: primary human HUVEC with PBMC. The gist of the method: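 Readout is SRB absorbance at 560 nm (0.1% stain, TCA-fixed parallel cultures) as a total-protein cytotoxicity measure. Cells: primary human umbilical vein endothelium plus peripheral blood mononuclear cells, 24 h after chemical exposure; DMSO served as baseline.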

Read-out in assay [9]: Interleukin-1 alpha (IL1a), IL1A (gene 3552)
Nature of the assay: BSK_LPS_IL1a: BioMAP Diversity Plus: LPS Assay for Interleukin-1 alpha (IL1a) Biomarker Activity (AID 2283080). The conditions noted are these: primary human HUVEC with PBMC; actives raise or lower the signal. The method, boiled down: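 ELISA read-out of IL-1 alpha from a human primary vascular co-culture (endothelium plus PBMC) under LPS, sampled 24 hours post-dosing. Activity was fitted in both directions relative to DMSO controls.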

Sequence of E-selectin (Homo sapiens) (P16581 whole entry, looked up): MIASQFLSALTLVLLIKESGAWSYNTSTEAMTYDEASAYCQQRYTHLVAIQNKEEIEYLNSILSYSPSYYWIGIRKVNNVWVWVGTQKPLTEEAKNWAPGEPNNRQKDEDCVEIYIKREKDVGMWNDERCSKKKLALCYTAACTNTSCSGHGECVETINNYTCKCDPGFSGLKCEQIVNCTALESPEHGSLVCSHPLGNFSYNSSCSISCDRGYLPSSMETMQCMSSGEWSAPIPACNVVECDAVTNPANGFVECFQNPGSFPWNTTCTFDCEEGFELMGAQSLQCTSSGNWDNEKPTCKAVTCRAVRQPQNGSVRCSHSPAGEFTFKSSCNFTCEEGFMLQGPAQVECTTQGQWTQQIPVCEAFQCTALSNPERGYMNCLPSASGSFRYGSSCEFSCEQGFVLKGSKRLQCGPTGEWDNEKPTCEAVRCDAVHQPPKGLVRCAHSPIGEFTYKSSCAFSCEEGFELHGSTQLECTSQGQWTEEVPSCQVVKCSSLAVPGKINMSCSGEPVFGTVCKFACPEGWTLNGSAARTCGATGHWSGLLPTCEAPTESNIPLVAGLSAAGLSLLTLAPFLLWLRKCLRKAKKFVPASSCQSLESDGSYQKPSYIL

On to `IC(I)I`, for which the outcome was “inactive” in assay [1]; “inactive” in [2]; “inactive” in assay [3]; “inactive” in assay [4]; “inactive” in assay [5]; “inactive” with CD40, CD40 (gene 958). Moreover, the outcome in assay [6], in assay [7], in assay [8] and in [9] was inactive.

As to `CC(C=O)Cc1ccc(C(C)(C)C)cc1` (centres undefined), the AC50 in assay [1] was 32.4 µM (active); in assay [4], 36.7 µM (active); in [5] it was 31 µM (active); with CD40, CD40 (gene 958), 27.2 µM (active); in assay [6], 31.4 µM (active); in assay [8], 32.6 µM (active). Also, the AC50 in [9] is 35.8 µM (active). The outcome in assay [2], in assay [3] and in assay [7] was inactive.

As for `CC(C)(N=C=O)c1cccc(C(C)(C)N=C=O)c1`, the outcome in assay [1] was “inactive”; in [2], “inactive”; in assay [3], “inactive”; in assay [4], “inactive”; in [5] it was “inactive”; in the assay with CD40, CD40 (gene 958), “inactive”. The result in [6], in assay [7], in [8] and in assay [9] was inactive.

Consider `Oc1c(Cl)cc(Cl)c(Cl)c1Cc1c(O)c(Cl)cc(Cl)c1Cl`, for which the AC50 is 1.79 µM (active) in assay [1]; 2.81 µM (active) in assay [2]; 5.44 µM (active) in assay [3]; 0.74 µM (active) in assay [4]; 2.99 µM (active) in assay [5]; 6.43 µM (active) with CD40, CD40 (gene 958). In addition, the AC50 in assay [6] is 22.8 µM (active); in assay [7], 15.3 µM (active); in assay [8], 14.1 µM (active); in assay [9], 9.2 µM (active).

Turning to `COc1ccc(CCN2CCC(Nc3nc4ccccc4n3Cc3ccc(F)cc3)CC2)cc1`, the outcome is “inactive” in assay [1]; “inactive” in assay [2]; “inactive” in assay [3]; “inactive” in assay [5]; “inactive” in the assay with CD40, CD40 (gene 958); “inactive” in [6]. The result in [7] and in [9] was inactive. Moreover, the AC50 in assay [4] and in assay [8] was 5 µM (active) in each case.

On to `CCC(C)c1cc([N+](=O)[O-])cc([N+](=O)[O-])c1OC(=O)OC(C)C` (centres undefined), for which the AC50 in assay [1] was 20 µM (active); in assay [2], 20 µM (active); in [4] it was 20 µM (active); in [5], 20 µM (active); with CD40, CD40 (gene 958), 7.3 µM (active); in assay [6], 15 µM (active). In addition, the AC50 is 29.7 µM (active) in [7], 11.9 µM (active) in assay [8] and 29.5 µM (active) in assay [9]. Moreover, the result in [3] was inactive.

For the molecule `CSCCC=O`, the outcome in assay [1] is “inactive”; in assay [2] it was “inactive”; in [3], “inactive”; in assay [4] it was “inactive”; in assay [5], “inactive”; with CD40, CD40 (gene 958), “inactive”. In addition, the result in [6], in [7] and in assay [8] was inactive.

`CN(C)C(=S)SC(=S)N(C)C`: the outcome in assay [1] is “inactive”; in [2] it was “inactive”; in assay [3], “inactive”; in assay [4], “inactive”; in assay [5] it was “inactive”; in the assay with CD40, CD40 (gene 958) it was “inactive”. Moreover, the result in assay [6], in assay [7], in assay [8] and in [9] was inactive.

As to `C=C(C)[C@H]1CC=C(C)C(=O)C1`, the outcome was “inactive” in assay [1]; “inactive” in assay [2]; “inactive” in [3]; “inactive” in assay [4]; “inactive” in assay [5]; “inactive” with CD40, CD40 (gene 958). For the same molecule, the result in assay [6], in [7], in assay [8] and in [9] was inactive.

Regarding `C=C(C)C(=O)OCC(CC)(COC(=O)C(=C)C)COC(=O)C(=C)C`, the outcome in [1] was “inactive”; in [2] it was “inactive”; in assay [3], “inactive”; in assay [4], “inactive”; in assay [5] it was “inactive”; with CD40, CD40 (gene 958), “inactive”. Also, the result in assay [6], in assay [7], in assay [8] and in assay [9] was inactive.

As to `CCCCCCCCCCCCCCCC(=O)OC/C=C(C)/C=C/C=C(C)/C=C/C1=C(C)CCCC1(C)C`, the outcome in assay [1] was “inactive”; in [3] it was “inactive”; in assay [5], “inactive”; in the assay with CD40, CD40 (gene 958) it was “inactive”; in [6], “inactive”; in assay [7], “inactive”. Besides, the result in [8] and in [9] was inactive. In addition, the AC50 in assay [2] is 0.0644 µM (active); in assay [4], 0.125 µM (active).

Turning to `CC(C)(C)CC(C)(C)c1ccc(OCCOCC[N+](C)(C)Cc2ccccc2)cc1`, the AC50 in [1] is 2.26 µM (active); in assay [2], 3.38 µM (active); in [3], 8.05 µM (active); in assay [4], 5 µM (active); in assay [5], 5 µM (active); with CD40, CD40 (gene 958), 7.8 µM (active). The AC50 is 7.56 µM (active) in [6], 6.61 µM (active) in assay [7], 8.5 µM (active) in assay [8] and 5 µM (active) in [9].

The AC50 is the concentration at which the activity in the assay is half-maximal.
